# Values joined by “and” are separate entries in the source; they are usually repeats but may differ in a detail not shown here. Equal values may be shown once. For part of these data: Results with a measured potency or affinity are listed apart.
# Legend:
# Set-up in all cases: scale not given: direction of the effect not stated beside the values
# [1] = biological target: Protein translocase subunit SecA (Escherichia coli (strain K12)) (UniProt P10408); experiment: Assay to Identify E. coli SecA ATPase Inhibitors; type: functional; details: 30 µM
# Chain of Protein translocase subunit SecA (Escherichia coli (strain K12)) (P10408 whole entry): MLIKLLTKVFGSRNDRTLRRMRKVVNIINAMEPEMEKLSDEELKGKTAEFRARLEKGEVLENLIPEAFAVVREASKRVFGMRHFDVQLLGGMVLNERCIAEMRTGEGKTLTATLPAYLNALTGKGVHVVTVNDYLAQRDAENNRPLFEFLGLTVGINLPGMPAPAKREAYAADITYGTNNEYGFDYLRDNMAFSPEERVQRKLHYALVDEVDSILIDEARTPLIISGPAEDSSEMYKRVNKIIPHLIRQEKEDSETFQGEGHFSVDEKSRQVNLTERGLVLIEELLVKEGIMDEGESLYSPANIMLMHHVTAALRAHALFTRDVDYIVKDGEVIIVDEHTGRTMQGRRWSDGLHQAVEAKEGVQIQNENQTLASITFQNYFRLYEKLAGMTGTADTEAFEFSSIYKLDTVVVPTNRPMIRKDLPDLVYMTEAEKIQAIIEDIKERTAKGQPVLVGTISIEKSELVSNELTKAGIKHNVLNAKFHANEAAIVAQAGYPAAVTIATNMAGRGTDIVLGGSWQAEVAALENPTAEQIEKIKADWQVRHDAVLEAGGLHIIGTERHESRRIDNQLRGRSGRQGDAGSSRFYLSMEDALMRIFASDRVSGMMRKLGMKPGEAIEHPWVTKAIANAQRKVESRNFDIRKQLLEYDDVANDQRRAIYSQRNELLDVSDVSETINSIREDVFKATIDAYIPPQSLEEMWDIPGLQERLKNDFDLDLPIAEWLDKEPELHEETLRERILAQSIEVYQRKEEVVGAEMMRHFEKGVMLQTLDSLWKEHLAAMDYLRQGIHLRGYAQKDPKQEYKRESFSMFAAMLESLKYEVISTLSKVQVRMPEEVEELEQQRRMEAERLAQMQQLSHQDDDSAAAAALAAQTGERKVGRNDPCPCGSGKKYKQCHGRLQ
# [2] = biological target: T1, Ubiquitin-activating enzyme e1, putative (Leishmania donovani (strain BPK282A1)) (UniProt E9BSI1); experiment: Leishmania donovani Ubiquitin Activating Enzyme (LdE1); type: functional; details: 30 µM
# T1 sequence (whole entry): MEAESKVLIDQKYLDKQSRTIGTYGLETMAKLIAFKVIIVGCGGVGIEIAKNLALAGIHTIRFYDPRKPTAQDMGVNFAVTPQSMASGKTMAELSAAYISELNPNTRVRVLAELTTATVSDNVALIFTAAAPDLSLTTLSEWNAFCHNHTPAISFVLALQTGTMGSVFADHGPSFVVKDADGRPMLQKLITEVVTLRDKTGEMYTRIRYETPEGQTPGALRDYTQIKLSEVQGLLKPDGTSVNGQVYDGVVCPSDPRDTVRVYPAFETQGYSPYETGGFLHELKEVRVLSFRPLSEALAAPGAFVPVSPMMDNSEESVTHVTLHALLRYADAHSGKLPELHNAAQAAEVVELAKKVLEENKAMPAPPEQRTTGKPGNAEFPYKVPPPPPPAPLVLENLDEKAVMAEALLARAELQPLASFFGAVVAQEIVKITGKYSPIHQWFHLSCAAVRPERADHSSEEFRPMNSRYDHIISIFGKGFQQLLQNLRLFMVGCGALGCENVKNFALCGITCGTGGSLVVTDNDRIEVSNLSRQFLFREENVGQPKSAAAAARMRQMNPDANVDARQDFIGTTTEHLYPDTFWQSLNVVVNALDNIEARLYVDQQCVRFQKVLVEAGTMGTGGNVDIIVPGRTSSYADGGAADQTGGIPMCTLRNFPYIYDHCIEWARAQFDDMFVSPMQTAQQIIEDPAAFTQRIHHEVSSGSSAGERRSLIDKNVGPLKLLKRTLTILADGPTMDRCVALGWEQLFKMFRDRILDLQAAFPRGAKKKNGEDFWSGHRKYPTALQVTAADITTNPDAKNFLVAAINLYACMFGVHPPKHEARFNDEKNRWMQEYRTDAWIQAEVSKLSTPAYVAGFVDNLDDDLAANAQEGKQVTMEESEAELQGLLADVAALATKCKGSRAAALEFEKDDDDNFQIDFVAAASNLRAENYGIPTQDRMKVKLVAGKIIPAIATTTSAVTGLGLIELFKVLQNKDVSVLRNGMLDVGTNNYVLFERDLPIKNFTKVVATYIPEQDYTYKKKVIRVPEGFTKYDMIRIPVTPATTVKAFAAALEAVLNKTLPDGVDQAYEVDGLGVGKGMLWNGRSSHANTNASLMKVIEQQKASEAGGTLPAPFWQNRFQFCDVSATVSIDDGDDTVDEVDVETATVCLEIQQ
# [3] = biological target: AMP-activated protein kinase, AMPK (Homo sapiens) (UniProt P54646+O43741+P54619+Q9UGJ0+Q9Y478+Q13131+Q9UGI9); experiment: AMP-dependent Kinase enzyme assay. An in vitro enzyme assay that detects ADP turnover that is directly proportional to AMPK activity. This uses naive AMPK that is activated during the assay with MK-8722; type: functional; details: 30 µM
# [4] = biological target: Sialic acid-binding Ig-like lectin 9 (Homo sapiens) (UniProt Q9Y336); experiment: Hs-Siglec9 ALPHAscreen SOP 20170721; details: 10 µM
# Chain of Sialic acid-binding Ig-like lectin 9 (Homo sapiens) (Q9Y336 whole entry): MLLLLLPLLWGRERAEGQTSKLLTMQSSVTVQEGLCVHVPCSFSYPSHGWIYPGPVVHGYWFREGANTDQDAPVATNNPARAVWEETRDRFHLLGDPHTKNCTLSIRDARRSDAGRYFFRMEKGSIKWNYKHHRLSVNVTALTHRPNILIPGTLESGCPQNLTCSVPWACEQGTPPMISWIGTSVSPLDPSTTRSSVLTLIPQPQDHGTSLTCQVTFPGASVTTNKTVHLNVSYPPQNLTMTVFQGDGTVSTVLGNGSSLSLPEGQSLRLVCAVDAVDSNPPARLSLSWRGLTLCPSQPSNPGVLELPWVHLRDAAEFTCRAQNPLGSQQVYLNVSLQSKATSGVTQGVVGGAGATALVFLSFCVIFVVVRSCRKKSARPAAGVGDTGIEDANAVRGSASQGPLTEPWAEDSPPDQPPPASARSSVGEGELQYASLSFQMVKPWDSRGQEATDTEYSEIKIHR
# Trypanosoma cruzi = experiment: Trypanosoma cruzi phosphomannomutase and mannose-1-phosphate guanylyltransferase assay; type: functional; details: 10 µM
# [5] = biological target: T2, Arginase-2, mitochondrial (Homo sapiens) (UniProt P78540); experiment: in vitro enzyme assay to detect the production of urea directly proportional to the activity of Arginase II; type: functional; details: 33.3 µM; note: in the data most compounds retested in dose-response had high values
# T2 sequence (whole entry): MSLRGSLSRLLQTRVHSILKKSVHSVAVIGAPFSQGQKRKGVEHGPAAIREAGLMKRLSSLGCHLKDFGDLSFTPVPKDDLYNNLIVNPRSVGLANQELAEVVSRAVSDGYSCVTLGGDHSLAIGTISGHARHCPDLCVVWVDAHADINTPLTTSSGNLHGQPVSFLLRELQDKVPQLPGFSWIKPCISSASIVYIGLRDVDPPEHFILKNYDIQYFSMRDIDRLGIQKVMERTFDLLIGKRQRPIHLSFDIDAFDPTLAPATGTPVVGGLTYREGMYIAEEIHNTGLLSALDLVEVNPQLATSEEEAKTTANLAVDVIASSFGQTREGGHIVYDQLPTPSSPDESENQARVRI
# [6] = biological target: T3, Proteasome subunit beta (Trypanosoma cruzi) (UniProt O96673); experiment: Trypanosoma cruzi proteasome chymotrypsin-like activity (TcProtChymo) assay.; note: in the data most compounds retested in dose-response had high values; type: functional; details: 9.37 µM
# T3 sequence (whole entry): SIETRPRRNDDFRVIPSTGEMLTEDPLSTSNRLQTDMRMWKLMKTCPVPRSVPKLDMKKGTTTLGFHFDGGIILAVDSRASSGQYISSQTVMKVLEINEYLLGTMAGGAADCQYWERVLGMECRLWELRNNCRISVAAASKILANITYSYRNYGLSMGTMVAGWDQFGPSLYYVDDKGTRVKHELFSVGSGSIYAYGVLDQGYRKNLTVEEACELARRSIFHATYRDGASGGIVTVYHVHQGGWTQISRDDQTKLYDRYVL
# Homo sapiens = species on record: Homo sapiens; experiment: To identify inhibition of the IFN signalling (Jak-Stat) pathway via expression of an eGFP reporter gene under the control of an IFN-stimulated response element (ISRE) containing MxA promoter.; type: functional; details: 30 µM
# [7] = biological target: T4, Tyrosyl-tRNA synthetase, putative (Trypanosoma cruzi (strain CL Brener)) (UniProt Q4DSP6); experiment: Trypanosoma cruzi tyrosyl tRNA synthetase (TcYRS) _High Tyrosine SOP; type: functional; details: 30 µM; note: in the data most compounds retested in dose-response had high values
# T4 sequence (whole entry): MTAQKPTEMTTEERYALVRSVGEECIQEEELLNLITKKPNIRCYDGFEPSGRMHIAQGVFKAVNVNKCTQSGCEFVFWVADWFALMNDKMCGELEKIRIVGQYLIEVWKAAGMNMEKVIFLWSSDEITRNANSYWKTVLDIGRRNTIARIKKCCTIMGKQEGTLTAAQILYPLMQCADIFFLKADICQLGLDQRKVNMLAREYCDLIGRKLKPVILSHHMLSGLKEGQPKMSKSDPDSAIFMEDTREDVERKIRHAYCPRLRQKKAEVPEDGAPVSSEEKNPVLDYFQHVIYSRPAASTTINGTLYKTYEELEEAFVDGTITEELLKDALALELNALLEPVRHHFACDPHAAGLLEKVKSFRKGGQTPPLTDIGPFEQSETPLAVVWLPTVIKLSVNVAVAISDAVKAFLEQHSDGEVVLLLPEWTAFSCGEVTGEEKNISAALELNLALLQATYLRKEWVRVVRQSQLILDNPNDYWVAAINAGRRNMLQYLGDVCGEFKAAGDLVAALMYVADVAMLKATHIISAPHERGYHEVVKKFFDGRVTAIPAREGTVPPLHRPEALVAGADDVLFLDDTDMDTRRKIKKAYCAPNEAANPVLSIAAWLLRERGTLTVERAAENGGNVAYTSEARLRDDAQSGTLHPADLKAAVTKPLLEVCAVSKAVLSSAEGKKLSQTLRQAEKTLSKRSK
# [8] = biological target: T4, Tyrosyl-tRNA synthetase, putative (Trypanosoma cruzi (strain CL Brener)); experiment: Trypanosoma cruzi tyrosyl tRNA synthetase (TcYRS) SOP; type: functional; details: 30 µM
# [9] = biological target: Chromo domain-containing protein 1 (Saccharomyces cerevisiae (strain ATCC 204508 / S288c) (Baker's yeast)) (UniProt P32657); experiment: ScCHD-1 Enzyme Inhibition Assay; type: functional; details: 30 µM; note: in the data most compounds retested in dose-response had high values
# Chain of Chromo domain-containing protein 1 (Saccharomyces cerevisiae (strain ATCC 204508 / S288c) (Baker's yeast)) (P32657 whole entry, the tested form may be a part): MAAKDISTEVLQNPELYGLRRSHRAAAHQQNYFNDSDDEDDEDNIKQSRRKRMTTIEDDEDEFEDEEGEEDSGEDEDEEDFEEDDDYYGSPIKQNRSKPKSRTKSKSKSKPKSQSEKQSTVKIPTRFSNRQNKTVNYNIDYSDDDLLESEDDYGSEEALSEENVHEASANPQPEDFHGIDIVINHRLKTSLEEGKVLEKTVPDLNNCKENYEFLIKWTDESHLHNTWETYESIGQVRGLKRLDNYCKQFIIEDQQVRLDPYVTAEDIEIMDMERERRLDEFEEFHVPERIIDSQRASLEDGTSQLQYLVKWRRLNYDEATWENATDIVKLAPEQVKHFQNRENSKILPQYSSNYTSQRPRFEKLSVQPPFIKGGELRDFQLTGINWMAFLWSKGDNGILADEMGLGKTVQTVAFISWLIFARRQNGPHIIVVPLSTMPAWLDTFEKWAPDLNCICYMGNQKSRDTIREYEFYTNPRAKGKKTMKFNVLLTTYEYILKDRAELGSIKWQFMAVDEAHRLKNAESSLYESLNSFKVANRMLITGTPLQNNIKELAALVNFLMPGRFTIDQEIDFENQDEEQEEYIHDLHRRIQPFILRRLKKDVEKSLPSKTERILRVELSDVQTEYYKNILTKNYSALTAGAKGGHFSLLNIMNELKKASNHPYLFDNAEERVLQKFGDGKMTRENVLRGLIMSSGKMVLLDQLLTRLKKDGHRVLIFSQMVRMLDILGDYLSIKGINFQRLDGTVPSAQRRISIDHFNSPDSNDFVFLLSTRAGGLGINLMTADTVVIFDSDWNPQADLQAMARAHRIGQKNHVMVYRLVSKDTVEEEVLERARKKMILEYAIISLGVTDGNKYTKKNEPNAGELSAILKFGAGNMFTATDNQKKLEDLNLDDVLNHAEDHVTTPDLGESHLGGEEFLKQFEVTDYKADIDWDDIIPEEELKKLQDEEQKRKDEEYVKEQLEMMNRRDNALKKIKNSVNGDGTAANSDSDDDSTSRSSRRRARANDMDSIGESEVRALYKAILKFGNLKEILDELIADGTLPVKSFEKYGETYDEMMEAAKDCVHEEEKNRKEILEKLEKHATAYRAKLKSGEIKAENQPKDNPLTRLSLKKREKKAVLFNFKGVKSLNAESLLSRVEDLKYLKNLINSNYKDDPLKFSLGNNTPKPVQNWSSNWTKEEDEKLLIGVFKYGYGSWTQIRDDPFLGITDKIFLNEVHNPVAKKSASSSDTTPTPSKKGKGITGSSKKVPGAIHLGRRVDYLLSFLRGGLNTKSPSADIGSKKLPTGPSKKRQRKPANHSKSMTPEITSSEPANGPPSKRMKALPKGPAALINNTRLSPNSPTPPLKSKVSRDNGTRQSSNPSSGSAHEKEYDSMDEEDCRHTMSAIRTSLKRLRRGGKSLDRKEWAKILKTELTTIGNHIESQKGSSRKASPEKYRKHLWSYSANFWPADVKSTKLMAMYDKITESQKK
# N/A = experiment: Trypanosoma cruzi proteasome luciferase counter-screen; type: functional; details: 9.37 µM
SMILES,Percent Effect [1],Percent Effect [2],Percent Effect [3],Percent Effect [4],Percent Effect (Trypanosoma cruzi),Percent Effect [5],Percent Effect [6],Percent Effect (Homo sapiens),Percent Effect [7],Percent Effect [8],Percent Effect [9],Percent Effect (N/A)
Cc1noc([C@@H]2C[C@H]3OCC[C@H]3N(S(=O)(=O)c3cccnc3)C2)n1,-2.85%,11%,-6.86%,6.79%,5.75%,-5.19%,4.02%,-3.51%,3.12%,11.1%,-6.9%,–
CCSCCC(=O)Nc1ncn(Cc2cccnc2)n1,-2.86%,5.33%,-3.63%,8.4%,-5.16%,3.65%,17.8%,9.04%,4.92%,13.6%,-5.58%,–
CCOc1cc(/C=C/c2ncc(C(=O)O)s2)ccc1O,-3.57%,11.4%,44.7%,0.0396%,-3.38%,4.95%,47.2% and 46.2% and 45.3%,7.54%,4.17%,7.59%,-20.7%,10.5% and 16.9%
CN(C)C(=O)CN1CCC2(CCCN(Cc3cccn3C)C2)C1=O (stereo not given),-6.92%,10.7%,0.926%,-7.4%,-5.12%,-3.96%,18.2%,10.5%,1.06%,1.28%,-7.43%,–
c1ccc2sc(N3CCOC(Cn4cccn4)C3)nc2c1 (stereo not given),-6.09%,13.5%,-6.61%,25.1%,4.25%,-6.41%,38.1% and 31.4% and 25.9%,17.4%,8.37%,25.9%,-17.7%,10.8% and 13.7%
Cc1ccc(CN(CCCn2ccnc2)Cc2c[nH]cn2)s1,-8.11%,9.46%,-4.5%,6%,0%,1.62%,11.4%,9.27%,9.68%,14.3%,-25.7%,–
O=C(NCCN1CCOCC1)NCc1ncc(-c2ccccc2)o1,-2.93%,2.67%,-6.01%,8.92%,7.3%,0%,16.6%,19.1%,7.1%,13.6%,-0.412%,–
O=C(NCc1nnc2ccccn12)N1CCc2sccc2C1,-3.42%,-6.33%,6.9%,2.84%,-1.33%,1.94%,7.89%,11.1%,2.08%,7.59%,-7.88%,–
Cc1cc(CN2CCC(CNC(=O)c3nccc4ccccc34)C2)[nH]n1 (stereo not given),1.25%,10.8%,-15.5%,7.44%,4.2%,15.6%,12.3%,26.4%,11.8%,25.9%,-2.74%,–
CCn1c(C(=O)N2CCN(CC(C)O)CC2)cc2ccccc21 (stereo not given),-8.12%,7.79%,-6.74%,7.69%,10.1%,-1.78%,6.42%,-0.229%,3.88%,21.9%,-10.6%,–
CN1CCN(Cc2nc3ccccc3[nH]2)[C@H]2CS(=O)(=O)C[C@H]21,-1.9%,8.11%,-2.29%,-1.77%,-1.07%,-1.24%,13.1%,5.83%,10.8%,18.5%,-2.69%,–
Cc1nn(C)c(N(C)C)c1CNC1CCc2c(F)cccc21 (stereo not given),0.322%,13.2%,-5.14%,-4.54%,4.89%,5.75%,17%,-1.05%,6.37%,17.1%,-6.66%,–
CN(C(=O)NCCCN1CCCC1)C1CCN(c2ccccc2)C1=O (stereo not given),5.28%,15.8%,2.15%,-4.7%,-7.71%,0.766%,20.9%,24.5%,4.41%,12.2%,-10.3%,–
Cc1nc(C2CCCN(C(=O)c3cccc(S(C)(=O)=O)c3)C2)no1 (stereo not given),-1.36%,-1.27%,5.98%,4.04%,-1.95%,7.96%,12.3%,-20.9%,0%,0%,3.1%,–
Cc1noc([C@H]2C[C@H]3OCC[C@H]3N(Cc3ccc4c(c3)OCO4)C2)n1,-1.12%,13.5%,5.01%,-6.24%,-0.88%,6.05%,11.4% and 30.6% and 12.5%,-2.22%,5.41%,17.9%,-3.92%,7.96% and 8.15%
O=C(NCc1nnc2n1CCCC2)N1CCc2ccccc2C1,-3.86%,11.4%,-3.15%,2.59%,-4%,4.09%,4.63%,4.93%,1.04%,12.7%,-7.99%,–
O=C(Nc1ccccn1)C1CC(=O)N(Cc2ccccn2)C1 (stereo not given),-2.05%,15.8%,1.82%,8.62%,-4.97%,2.37%,26.3% and 37.5% and 33.2%,-8.07%,3.19%,7.79%,-4%,28% and 30%
CCn1c(CN(C)C)nnc1C1CCN(Cc2ccccc2)CC1,-0.0485%,10.4%,2.85%,13.5%,5.61%,-6.9%,11.7%,12.4%,7.53%,21%,-8.57%,–
CC(=O)N(Cc1ncc(C)o1)C1CCN(Cc2cccc(C#N)c2)C1 (stereo not given),-5.59%,5.41%,-3.95%,9.41%,-2.44%,-1.74%,5.24%,5.84%,0%,1.24%,-0.172%,–
CN(C(=O)Cc1ccc(NC(=O)NC2CCC2)cc1)c1ccccc1,-9.26%,5.26%,-0.53%,9.14%,4.58%,0%,41.9% and 43.6% and 48.1%,9.37%,4.25%,15.6%,-19%,15.8% and 14.9%
